Only some compounds are listed: those with a hit (about 28% of all), similar ones and a draw of the others.
CYP2C19 activ = increases human CYP2C19 enzyme activity; P33261; recombinant CYP2C19, luciferin-H EGE luminescence; active compounds read high; 0 = fully inhibited enzyme, 1 = untreated enzyme; activation factor at 5 µM; 96,000 tested, under 10 active; AID 1025;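 active means activation factor of at least 2 at 5 µM in the primary screen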;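 further: 0 = wells with 2.5 mM tranylcypromine and 1 = vehicle-only wells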
CYP2C19 inh = blocks human cytochrome P450 2C19. AID 778. actives 21% (n = 96,000). CYP2C19 Supersomes, luciferin-H EGE luminescence, 30 min. P33261. inhibition, % at 5 µM;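 active means CYP2C19 inhibition above a set limit at 5 µM in the primary screen, cut at about 50% in these data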;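 further: plate controls were negative control wells for no effect and 2.5 mM tranylcypromine positive control for full effect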
CYP2C9 activ = activators of human CYP2C9; actives 1.4% (n = 96,000); activation factor at 5 µM; AID 1024; recombinant CYP2C9, luciferin-H conversion, luminescence; active compounds read high; factor 1 = untreated enzyme, 0 = blocked;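 active means activation factor of 2 or more for CYP2C9 at a 5 µM dose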;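 further: 0 = sulfaphenazole-blocked wells and 1 = vehicle-only wells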
CYP2C9 inh = human CYP2C9 inhibition | P11712 | CYP2C9 Supersomes, luciferin-H conversion, luminescence | inhibition, % at 5 µM | actives 20% (n = 96,000);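 active means blocking of liver enzyme CYP2C9 beyond about 50% at 5 µM, limit read from the data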
D1 mod = D1 dopamine receptor (human) allosteric modulation; HEK293 D1, CRE-luciferase, dopamine EC30 potentiation; actives deviate in either direction; AID 641; P21728; B-score at 10 µM; actives 5.9% (n = 58,000);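 active means luminescence count or its row- and column-corrected plate score outside the 99.7% band of the plate's sample wells, on either side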
Target sequence (P21728 whole entry, looked up): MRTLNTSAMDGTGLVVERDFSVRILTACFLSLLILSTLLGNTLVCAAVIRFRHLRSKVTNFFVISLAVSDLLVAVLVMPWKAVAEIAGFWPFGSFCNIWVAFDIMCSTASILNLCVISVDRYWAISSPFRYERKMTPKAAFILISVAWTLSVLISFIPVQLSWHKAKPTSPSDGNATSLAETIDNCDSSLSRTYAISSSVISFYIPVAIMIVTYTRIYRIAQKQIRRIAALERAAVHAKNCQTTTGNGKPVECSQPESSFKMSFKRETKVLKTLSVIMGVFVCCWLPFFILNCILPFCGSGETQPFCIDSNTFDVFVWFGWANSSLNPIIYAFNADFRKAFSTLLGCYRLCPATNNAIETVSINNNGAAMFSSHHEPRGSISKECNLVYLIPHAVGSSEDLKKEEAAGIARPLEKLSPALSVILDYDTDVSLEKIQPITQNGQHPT
DAT uptake mod = changed human dopamine transporter uptake under cocaine IC80. Q01959. LLC-PK1 hDAT cells, [14C]-dopamine uptake with cocaine IC80; actives deviate in either direction. B-score at 10 µM. actives 1.3% (n = 110,000). AID 449768;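 active means Z score or B-score, a plate-position-corrected score, falls beyond the plate's 99.7% confidence bounds, in either direction; inactive means both scores lie inside the 99.7% bounds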;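 further: scored against the spread of the other compound wells on the same plate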
D1 PAM confirm = D1 receptor (human) allosteric modulation, confirmed | shares compounds with D1 mod | luminescence at 10 µM | HEK293 D1 CRE-luciferase, dopamine EC30 potentiation; active compounds read high | actives 88% (n = 2,200) | AID 642;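 active means luminescence in either of two replicates above the same-plate mean plus 3 SD of the low-dose dopamine control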
D1 no dopamine = activates D1 CRE-luciferase signal without dopamine present | shares compounds with D1 mod | HEK293 D1 CRE-luciferase, luminescence, no dopamine; active compounds read high | luminescence at 10 µM | actives 0.8% (n = 1,900) | AID 646; in the data active means luminescence above about 3900
Isoprot counter = counter-screen for D1 modulators: isoproterenol response in HEK293 cells. shares compounds with D1 mod. HEK293 D1 CRE-luciferase, isoproterenol EC30 counter-screen. calls only at 10 µM. actives 63% (n = 2,200);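 active means luminescence in either replicate above plate mean of wells with a partly effective reference agonist dose plus 3 SD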;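 further: isoproterenol raises cAMP through native beta-adrenoceptor Gs so signal bypasses D1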
* = called active by the depositor; i = inactive; x = no result given; + = active, no number.

SMILES | CYP2C19 activ | CYP2C19 inh | CYP2C9 activ | CYP2C9 inh | D1 mod | DAT uptake mod | D1 PAM confirm | D1 no dopamine | Isoprot counter
Cn1c(=O)c2c(nc(SCc3cccnc3)n2Cc2ccc(F)cc2)n(C)c1=O | 0.7 | 26 | 0.6 | 41 | 0.025 | 1.5 | x | x | x
COc1ccc(C2C3=C(CCCC3=O)Nc3nc4ccccc4n32)c(OC)c1OC (stereo unspecified) | x | x | x | x | 0.58 | x | x | x | x
COc1ccc(OC2C(=O)N(c3ccc(F)cc3)C2c2ccc(OC)c(OC)c2)cc1 (stereo unspecified) | 1 | 3 | 0.9 | 7 | x | 0.1 | x | x | x
CCCn1c(SCC(=O)Nc2sc(C)c(C)c2C(=O)OCC)nc2c1c(=O)n(C)c(=O)n2C | 1 | -3 | 0.3 | 66* | 6.5* | 0.3 | 8860* | 1644 | i
COc1ccc(CNc2n[nH]c(NCc3ccc(OC)c(OC)c3)n2)cc1OC | 1 | -3 | 1 | -1 | 1.9 | 0.34 | x | x | x
CSc1ncccc1C(=O)OCc1ccccc1F | 1.1 | -8 | 1.2 | -22 | 10* | 1.5 | 16732* | 1608 | +
COc1ccccc1N1CCN(C(=O)CSc2ccc3c(C)cc(C)nc3n2)CC1 | x | x | x | x | -0.36 | -1.3 | x | x | x
CCCc1nc2oc3c(NCCOCCO)ncnc3c2c2c1COC(C)(C)C2 | 0.6 | 37 | 0.5 | 46 | 14* | 1.3 | 18640* | x | +
CCC(C)NC(=O)CS(=O)Cc1nc(-c2cccc(C)c2)oc1C (stereo unspecified) | 1 | -2 | 1 | 2 | 4.5* | -0.41 | 5396 | 1376 | i
Cn1c(N2CCCC2)nc2c1c(=O)n(Cc1cccc(F)c1)c(=O)n2C | 1 | 2 | 0.2 | 81* | 4.5* | 1.2 | 11200* | 1392 | +
CC(C)Nc1nc(-c2ccccc2)nc(-n2ccnc2)n1 | 0.8 | 24 | 0.8 | 18 | 11* | -0.18 | 23348* | 1840 | +
CC(C)n1c(SCC(=O)N2CCCC2)nc2c1c(=O)n(C)c(=O)n2C | 1 | 0 | 1 | -2 | 6.4* | -0.016 | 13032* | 1508 | i
CC(C)(C)NC(=O)C(c1ccco1)N(C(=O)Cn1nnc(-c2ccc(F)cc2)n1)c1ccccc1F (stereo unspecified) | 0.8 | 23 | 0.9 | 12 | 0.25 | 0.76 | x | x | x
Cc1cc(NC(=O)COc2cccc(C)c2C)no1 | 0.8 | 20 | 0.7 | 27 | 0.51 | 0.032 | x | x | x
C=CCn1c(C(C)NC(=O)CCC)nc2ccccc21 (stereo unspecified) | x | x | x | x | x | -1 | x | x | x
CCOc1nc(C)ccc1-c1noc(-c2ccncc2)n1 | x | x | x | x | 18* | 2 | 11268* | 1692 | +
CCC(C)NS(=O)(=O)c1ccc(OCC(=O)N2CCCC2)cc1 (stereo unspecified) | x | x | x | x | x | -0.4 | x | x | x
COCCCNC(=O)c1cc(C(=O)c2c(-c3c(Cl)cccc3Cl)noc2C)c[nH]1 | 1 | -4 | 0.9 | 8 | x | -0.2 | x | x | x
COCCCNCCCCOc1c(Cl)cc(C)cc1Br | 0.8 | 21 | 0.9 | 11 | x | 0.12 | x | x | x
COc1cc2c(cc1OC)C1=C(C#N)COCN1CC2 | 0.8 | 18 | 0.7 | 30 | 15* | -0.7 | 9624* | 1768 | +
COC(=O)c1cc(OC)c(OC)cc1N=CC1=C(O)CC(C)(C)CC1=O | 0.7 | 27 | 0.7 | 30 | 4.1* | 0.019 | 9648* | 1564 | +
CCN(C#N)c1nc(NC(C)C)nc(NC(C)C)n1 | 0.7 | 33 | 0.3 | 73* | 9.7* | 0.0098 | 22184* | 1544 | +
COc1c(S(=O)(=O)N2CCCC2)ccc(Cl)c1Cl | 0.1 | 88* | 2.4* | -140 | 5.4* | 0.82 | 10616* | 1728 | +
CCCN(CCC)CCNC(=O)C(NS(=O)(=O)c1ccc2c(c1)CCC(=O)N2)c1ccccc1 (stereo unspecified) | 1 | -3 | 1 | 1 | 0.78 | -2 | x | x | x
CCCSc1nc2c(c(=O)n1CC)SC(C)C2 (stereo unspecified) | 0.7 | 31 | 0.5 | 46 | 4.7* | x | 10748* | 1604 | +
SMILES | CYP2C19 activ | CYP2C19 inh | CYP2C9 activ | CYP2C9 inh | D1 mod | DAT uptake mod | D1 PAM confirm | D1 no dopamine | Isoprot counter
Cc1cc(C)nc(SCC(=O)N2CCCCC2)n1 | 1 | -5 | 1.2 | -18 | 2.9* | 0.79 | 5424* | 1632 | i
CN1CCN(C2CCCCCC2)CC1 | x | x | x | x | -0.27 | 0.17 | x | x | x
CC(C)c1cc(N2CCN(C(=O)c3ccco3)CC2)n2c(nc3ccccc32)c1C#N | 0.4 | 63* | 0.3 | 74* | 6* | 0.1 | 8868* | x | +
CCOC(=O)C(C)Oc1ccsc1C(=O)OC (stereo unspecified) | 1 | 2 | 0.9 | 14 | x | 0.21 | x | x | x
COC(=O)c1c(N)c(C#N)c(C)n1-c1ccccc1 | 0.7 | 27 | 1.1 | -9 | 3* | -0.5 | 8468* | 1628 | +
CC1CCCN(c2nc3c(c(=O)[nH]c(=O)n3C)n2Cc2ccccc2Cl)C1 (stereo unspecified) | 1.1 | -12 | 0.8 | 17 | 4.5* | 0.33 | 12012* | x | +
CC(=O)NC(c1ccccc1)c1cccnc1 (stereo unspecified) | 0.9 | 13 | 1.1 | -8 | 0.29 | -0.57 | x | x | x
COCCNC(=O)CN1CCC(n2c(C)nc3cc(C(F)(F)F)ccc32)CC1 | 0.8 | 16 | 1 | 4 | 0.34 | 0.53 | x | x | x
c1ccc(-c2nc(NC3CC3)nc(-n3ccnc3)n2)cc1 | 0.9 | 11 | 0.8 | 18 | 11* | -0.62 | 26636* | 1696 | +
O=C(O)c1ccc2nc(C(F)(F)F)[nH]c2c1 | 1 | 4 | 0.9 | 5 | 1.1 | 0.17 | x | x | x
Cc1nc2oc3c(NCC4CCCO4)ncnc3c2c2c1COC(C)(C)C2 (stereo unspecified) | 0.9 | 7 | 1.1 | -11 | 6.4* | 2.2 | 9548* | x | i
Brc1ccc2oc3c(N4CCOCC4)ncnc3c2c1 | 0.8 | 16 | 0.7 | 30 | 5.1* | -0.5 | 8996* | 1872 | +
Cc1cc(-c2nc3ccccc3o2)c2ccccc2n1 | 0.5 | 45 | 0.6 | 37 | 15* | 0.87 | 14660* | x | +
CCOC(=O)C1=C(c2ccccc2)OC(N)=C(C#N)C1c1ccc(Cl)s1 (stereo unspecified) | 0.7 | 34 | 0.8 | 22 | x | 1.3 | x | x | x
COc1ccccc1-n1cnnc1SCc1csc(-c2ccccc2)n1 | 0.6 | 43 | 1.3 | -35 | x | 2.4 | x | x | x
CCO[C@@H]1OC(C(=O)N2CCN(Cc3ccccc3)CC2)=C[C@H](c2ccccc2)[C@H]1CCCO | x | x | x | x | x | 1.3 | x | x | x

Screens (PubChem BioAssay)
